The whole screen tested about 5,500 compounds, of which about 2,000 (36%) were called active. Not shown: some 18% with an inconclusive outcome. This is one part of the list. A number with no mark means an inactive call. Rule as the data show it: active = normalized growth mostly below about 0.91 (no sharp cut-off); inconclusive = no clear call, values can overlap the other calls; inactive = mostly above about 0.92.
Experiment: chemical genetic growth profiling, strain panel (AID 1159580);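 also: tested at 20 µM; growth read once vehicle control cultures reached saturation at 30 °C; 1 = growth at the plate median or of vehicle wells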
Settings: S. cerevisiae deletion strains, growth OD
[1] = locus YAL013W, strain DEP1, stronger effect = lower value
[2] = locus YAL040C, strain CLN3, stronger effect = lower value
[3] = locus YCL061C, strain MRC1 (second series), stronger effect = lower value
[4] = locus YDR363W, strain ESC2, stronger effect = lower value
[5] = locus YER002W, strain NOP16, stronger effect = lower value
[6] = locus YNL175C, strain NOP13, stronger effect = lower value
[7] = locus YNL197C, strain WHI3, stronger effect = lower value
[8] = locus YNL224C, strain SQS1, stronger effect = lower value
[9] = locus YOR083W, strain WHI5 (second series), stronger effect = lower value

SMILES	normalized growth [1]	normalized growth [2]	normalized growth [3]	normalized growth (locus YDR150W, strain NUM1, stronger effect = lower value)	normalized growth [4]	normalized growth [5]	normalized growth (locus YMR263W, strain SAP30, stronger effect = lower value)	normalized growth [6]	normalized growth [7]	normalized growth [8]	normalized growth [9]	normalized growth (locus YGR078C, strain PAC10, stronger effect = lower value)	normalized growth (locus YNL153C, strain GIM3, stronger effect = lower value)	normalized growth (locus YNL322C, strain KRE1, stronger effect = lower value)	normalized growth (locus YPL055C, strain LGE1, stronger effect = lower value)	normalized growth (locus YPL241C, strain CIN2, stronger effect = lower value)
NC(Cc1ccc(O)c(O)c1)C(=O)O (stereo not given)	0.997	1.02	0.977	0.955	1.02	1.01	1.01	1.01	1.03	1.01	0.97					
C[C@H](Cc1ccc(O)c(O)c1)[C@@H](C)Cc1ccc(O)c(O)c1	0.783 (active)	1.07	0.811 (active)		0.745 (active)	0.979		0.946	0.969	0.966	0.925	0.986	0.863	0.478 (active)	0.77 (active)	0.578 (active)
